Screening results (PubChem BioAssay)
CDK5 inh = inhibitors of human CDK5/p35 kinase, primary screen, biochemical, single concentration. Recombinant CDK5/p35, ADP-Glo luminescence, 60 min. 330,000 compounds, 0.01% hits. inhibition, % at 10 µM. AID 488839, 2010. Cyclin-dependent kinase 5 (Homo sapiens) + Cyclin-dependent kinase 5 activator 1 (Homo …;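 active = highest replicate inhibition of at least 50% and at least 75% of replicates reaching 50%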;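 note: plate controls were DMSO neutral control for no effect and GW8510 at 10 µM for full effect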
CASP6 VEID inh = human caspase-6 inhibitors, primary screen, biochemical, VEID-R110 fluorescence, single point, set 2; P55212; purified caspase-6, Z-VEID-R110 cleavage fluorescence; inhibition, % at 12.5 µM; 350,000 compounds, 0.53% hits; AID 686996, 2013;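 active = mean inhibition across replicates at least about 35%, with every replicate also reaching that limit, limit read from the data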;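 note: 0% = median of neutral control wells and 100% = no fluorescence left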
NSD2 HMT inh = NSD2 histone methyltransferase inhibitors, primary screen, biochemical, AlphaScreen, single concentration, set 2; Histone-lysine N-methyltransferase NSD2 (Homo sapiens), O96028; NSD2 peptide methylation, 120 min; inhibition, % at 12.5 µM; 310,000 compounds, 0.54% hits; AID 743445, 2014; in the data active = inhibition above about 50%
N-glyco inh = increase of ERlucT glycosylation luciferase signal, primary screen, N-linked glycosylation inhibitor project, D54 ERlucT cells, luminescence, set 2 | AID 588692, 2011 | 360,000 compounds, 0.23% hits | D54 ERlucT glycosylation luciferase reporter, 24 h; percent of 100 nM tunicamycin response | reporter increase, % at 12.5 µM;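 active = mean luciferase reporter signal, scaled so untreated is 0 and the glycosylation-blocking control 100, at or above a set limit in every replicate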;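 note: luciferase carries N-glycosylation sites so blocking glycosylation raises the light; 0% = median of neutral control wells and 100% = median of 100 nM tunicamycin wells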
SUMO Mot1 rescue = yeast Mot1-301 growth rescue at high temperature, primary screen, SUMOylation pathway inhibitor project, S. cerevisiae, ATP luminescence, 38.5C; S. cerevisiae Mot1-301 growth rescue; percent above DMSO median, 100 means doubled; growth rescue, % at 18.8 µM; 320,000 compounds, 1% hits; AID 2716, 2010;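 active = every valid replicate shows activation above 250% relative to neutral control wells; inactive = the rest, any valid replicate at or below 250%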;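 note: OY570 slx delta 5 strain wells were the positive control but not used for scaling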
ALR inh = inhibitors of human ALR sulfhydryl oxidase, primary screen, biochemical, H2O2 detection, HRP-luminol luminescence, single point | FAD-linked sulfhydryl oxidase ALR (Homo sapiens), P55789 | 290,000 compounds, 3.8% hits | purified ALR, DTT oxidation | inhibition, % (concentration not given with the values);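 active = mean replicate inhibition above about 79%, with every replicate also reaching it, limit read from the data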
Target sequence (P55789 whole entry, looked up): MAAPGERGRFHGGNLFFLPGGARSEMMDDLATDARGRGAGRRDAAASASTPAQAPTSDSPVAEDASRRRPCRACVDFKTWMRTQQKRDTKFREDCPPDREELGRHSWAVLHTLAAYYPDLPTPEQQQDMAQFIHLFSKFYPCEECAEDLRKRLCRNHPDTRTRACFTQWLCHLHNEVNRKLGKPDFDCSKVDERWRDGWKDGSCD
The depositor's hits bear a star; u = inconclusive; x = not tested or not shown; ! = not active in a repeat. Sampled rows, rich in hits. Any-hit rate of the full collection: about 3.9%.

SMILES	CDK5 inh	CASP6 VEID inh	NSD2 HMT inh	N-glyco inh	SUMO Mot1 rescue	ALR inh
C[C@@H]1CN([C@H](C)CO)C(=O)c2cccc(NS(=O)(=O)c3cccs3)c2O[C@H]1CN(C)Cc1ccc(Cl)c(Cl)c1	x	-1	x	x	x	x
COc1ccccc1NC(=O)Nc1cnccn1	2	-1	-3	2	17	1
S=C1NC2(CCCC2)N=C1c1ccccc1	0	0	-5	-1	490*	24
O=C(CSc1nc(O)cc(=O)n1-c1ccccc1)Nc1ccc2c3c(cccc13)CC2	0	11	0	1	10	99*
O=C(C[C@H]1CC[C@@H]2[C@H](COC[C@H](O)CN2Cc2ccccc2F)O1)N1CCc2ccccc2C1	x	-4	x	x	x	x
CCN(CC)c1ccc(C2C(C(=O)OC)=C(C)NC(C)=C2C(=O)OC)cc1	-2	x	0	2	0	99*
S=C(c1ccc(-c2ccc(Br)cc2)o1)N1CCCCC1	2	54*	2	-4	3	-21
CC(/C=N/n1c(-c2cc(C)[nH]n2)n[nH]c1=S)=C\c1ccccc1	5	x	7	1	-24	61
NC(=O)NC(=O)COC(=O)CCCc1c[nH]c2ccccc12	0	x	2	1	-22	u
COc1cc(C)c(-c2cc(C(=O)O)c(C)o2)cc1C(C)C	0	x	5	2	-30	97*
COc1ccc(-c2cc(C(=O)NCCCN3CCOCC3)on2)cc1OC	3	0	-1	3	-8	47
O=C(CN1C(=O)S/C(=C\c2ccc(-c3cc(C(=O)O)ccc3Cl)o2)C1=O)Nc1ccc2c(c1)OCO2	0	1	x	-1	-1	-14
C[C@@H]1CN([C@H](C)CO)C(=O)c2cc(NC(=O)C3CCCCC3)ccc2O[C@H]1CN(C)Cc1ccncc1	x	-1	x	x	x	x
Cc1noc(C)c1S(=O)(=O)N(C)C[C@@H]1Oc2ccc(NC(=O)NC3CCCCC3)cc2CC(=O)N([C@@H](C)CO)C[C@H]1C	x	0	x	x	x	x
CCn1c(C)nc2cc(C(=O)N/N=C/c3ccc(O)cc3)ccc21	0	3	-1	-1	1	99*
CN(C)CCCNC(=O)C[C@@H]1CC[C@@H](NC(=O)c2ccccc2F)[C@H](CO)O1	x	-1	x	x	x	x
O=C(O)C[C@@H]1CC[C@@H]2[C@H](COC[C@H](O)CN2S(=O)(=O)c2ccc(F)cc2)O1	x	2	x	x	x	x
O=C(NCCc1ccccc1)c1cccc([N+](=O)[O-])c1	0	-3	-1	-3	514*	-2
Cn1c(=N)c(S(=O)(=O)c2ccccc2)cc2c(=O)n3ccccc3nc21	0	x	1	-1	311*	-3
CSc1ccccc1NC(=O)COC(=O)/C=C/c1ccco1	-1	41*	-1	3	21	3
O=C(Nc1ncc([N+](=O)[O-])s1)c1cccs1	-2	6	2	-11	-5	97*!
CN(C)C(=O)c1ccc(-c2ccc([C@@H]3[C@H]4CN(C(=O)C5CCCC5)CCCCN4[C@H]3CO)cc2)cc1	x	0	x	x	x	x
O=C(C[C@H]1CC[C@H](NS(=O)(=O)c2ccccc2)[C@@H](CO)O1)NCc1ccc(Cl)c(Cl)c1	x	1	x	x	x	x
Cc1ccc(NC(=O)CCC(=O)NNC(=O)COc2ccccc2)c(C)c1	2	41*	x	4	7	-6
Cc1cccc(OCC(=O)Nc2cc(NC(=O)COc3cccc(C)c3C)cc(C(=O)O)c2)c1C	-1	3	1	2	134	80*
O=C(CSc1ncnc2ccccc12)Nc1ccc2c(c1)OCO2	0	-3	x	1	-21	98*
COc1cc(OC)cc(C(=O)NNC(=O)CNC(=O)c2cccs2)c1	1	62*	-3	-1	-7	x
N#C[C@H]1[C@H](c2ccc(-c3cccnc3)cc2)[C@@H](CO)N1C(=O)C1CC1	x	-2	x	x	x	x
O=C(COC(=O)C1=COCCO1)Nc1ccc(F)c(F)c1	0	-4	-2	0	609*	1
